From PubChem BioAssay (EPA / NIEHS)
Values joined by “and” are separate entries in the source; they are usually repeats but may differ in a detail not shown here. Equal values may be shown once. Results filed as inconclusive are left out. Active and inactive are the calls of the source. Rule for the calls, unless noted: active = hit-call score of the fitted dose curve at least 0.9, where 1 is the maximum; inconclusive = response in the unintended direction; inactive = score below 0.9.

Columns and labels:
[1] = molecular target: human Fibroblast Growth Factor Receptor 1 (FGFR1), FGFR1 (gene 2260) (UniProt P11362); assay: NVS_ENZ_hFGFR1: NovaScreen (NVS) Enzymatic Assay for human Fibroblast Growth Factor Receptor 1 (FGFR1) (AID 2283159);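 for AC50: hits lower the signal so potencies describe inhibitors of the kinase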
Sequence of human Fibroblast Growth Factor Receptor 1 (FGFR1), FGFR1 (gene 2260) (P11362 whole entry, looked up): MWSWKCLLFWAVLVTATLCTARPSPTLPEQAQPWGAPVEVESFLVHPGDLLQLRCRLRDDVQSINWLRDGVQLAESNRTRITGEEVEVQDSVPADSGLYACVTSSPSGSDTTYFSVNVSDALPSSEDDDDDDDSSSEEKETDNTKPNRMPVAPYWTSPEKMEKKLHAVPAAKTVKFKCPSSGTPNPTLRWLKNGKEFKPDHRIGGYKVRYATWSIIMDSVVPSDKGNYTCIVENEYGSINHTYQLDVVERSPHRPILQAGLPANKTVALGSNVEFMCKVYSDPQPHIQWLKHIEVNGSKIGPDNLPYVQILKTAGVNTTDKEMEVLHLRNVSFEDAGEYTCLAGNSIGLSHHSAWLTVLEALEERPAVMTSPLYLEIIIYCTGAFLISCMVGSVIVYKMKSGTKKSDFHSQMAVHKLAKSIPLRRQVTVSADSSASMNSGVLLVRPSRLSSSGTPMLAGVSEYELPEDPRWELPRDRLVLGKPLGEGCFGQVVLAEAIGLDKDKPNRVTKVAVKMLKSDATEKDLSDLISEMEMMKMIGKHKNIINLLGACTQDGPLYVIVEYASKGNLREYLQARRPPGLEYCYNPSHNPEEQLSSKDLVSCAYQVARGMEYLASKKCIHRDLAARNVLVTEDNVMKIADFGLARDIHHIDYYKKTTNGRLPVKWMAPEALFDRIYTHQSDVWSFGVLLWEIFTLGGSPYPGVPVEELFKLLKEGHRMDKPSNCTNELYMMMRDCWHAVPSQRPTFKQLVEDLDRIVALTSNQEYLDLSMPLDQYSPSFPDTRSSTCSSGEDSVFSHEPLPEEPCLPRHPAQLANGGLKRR
How it was run: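 Cell-free recombinant kinase with fluorescent substrate, product separated by electrophoretic mobility shift; read 1 hour after dosing, loss of signal relative to DMSO. Initial screen in duplicate at 25 uM, actives followed in concentration series.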

[2] = tested on: guinea pig Atrionatriuretic Peptide Receptor A (ANPA), gene 100135578; assay: NVS_GPCR_gANPA: NovaScreen (NVS) G Protein-Coupled Receptor Assay for guinea pig Atrionatriuretic Peptide Receptor A (ANPA) (AID 2283291)
How it was run: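 Radioligand binding to guinea pig cerebellar membranes was measured after 1 h by filter-based scintillation counting. Chemicals were tested in duplicate at 25 uM, with hits run in concentration-response to a maximum of 50 uM. Binding loss was fitted against DMSO.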

[3] = molecular target: bovine Gamma-Aminobutyric Acid Type A Receptor BDZ, alpha 1 site (GABARa1), GABRA1 (gene 780973) (UniProt P08219); assay: NVS_LGIC_bGABARa1: NovaScreen (NVS) Ligand-Gated Ion Channel Assay for bovine Gamma-Aminobutyric Acid Type A Receptor BDZ, alpha 1 site (GABARa1) (AID 2283321)
How it was run: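 Radioligand competition binding on bovine cortical membranes, 0.75 h, filter-based scintillation counting. Primary single concentration 25 uM in duplicate; actives rerun in concentration-response to 50 uM max. Loss of signal fitted versus DMSO.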

[4] = molecular target: rat Gamma-Aminobutyric Acid Type A Receptor BDZ, alpha 6 site (GABARa6), Gabra6 (gene 29708) (UniProt P30191); assay: NVS_LGIC_rGABARa6: NovaScreen (NVS) Ligand-Gated Ion Channel Assay for rat Gamma-Aminobutyric Acid Type A Receptor BDZ, alpha 6 site (GABARa6) (AID 2283339)
How it was run: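 Rat cerebellar membranes; radioligand binding, filtration and scintillation counting, read 1 h after dosing. Single-concentration duplicate screen at 25 uM, then concentration-response up to 50 uM for actives; loss of signal fitted versus DMSO baseline.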

[5] = molecular target: human NIMA (Never In Mitosis Gene A)-Related Kinase 2 (NEK2), NEK2 (gene 4751) (UniProt P51955); assay: NVS_ENZ_hNEK2: NovaScreen (NVS) Enzymatic Assay for human NIMA (Never In Mitosis Gene A)-Related Kinase 2 (NEK2) (AID 2283188)
How it was run: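 Cell-free NEK2 enzyme activity after 1 h exposure, read by fluorescence with electrophoretic mobility shift separating substrate and product. Primary screen in duplicate at 25 uM; actives then run as concentration series. Loss of signal versus DMSO scored.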

PPP2CA (gene 5515) = PPP2CA (gene 5515) (UniProt P67775); assay: NVS_ENZ_hPPP2CA: NovaScreen (NVS) Enzymatic Assay for human Protein Phosphatase 2 Aatalytic subunit Alpha (PPP2CA) (AID 2283199)
How it was run: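 Recombinant human PPP2CA with fluorescent substrate; product separated from substrate by electrophoretic mobility shift, read 1.33 h after dosing. Duplicate single-point at 25 uM, then singleton concentration-response up to 50 uM; loss of signal versus DMSO.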

[6] = molecular target: human Phosphatase and Tensin Homolog (PTEN), PTEN (gene 5728) (UniProt P60484); assay: NVS_ENZ_hPTEN: NovaScreen (NVS) Enzymatic Assay for human Phosphatase and Tensin Homolog (PTEN) (AID 2283203)
Sequence of human Phosphatase and Tensin Homolog (PTEN), PTEN (gene 5728) (P60484 whole entry, looked up): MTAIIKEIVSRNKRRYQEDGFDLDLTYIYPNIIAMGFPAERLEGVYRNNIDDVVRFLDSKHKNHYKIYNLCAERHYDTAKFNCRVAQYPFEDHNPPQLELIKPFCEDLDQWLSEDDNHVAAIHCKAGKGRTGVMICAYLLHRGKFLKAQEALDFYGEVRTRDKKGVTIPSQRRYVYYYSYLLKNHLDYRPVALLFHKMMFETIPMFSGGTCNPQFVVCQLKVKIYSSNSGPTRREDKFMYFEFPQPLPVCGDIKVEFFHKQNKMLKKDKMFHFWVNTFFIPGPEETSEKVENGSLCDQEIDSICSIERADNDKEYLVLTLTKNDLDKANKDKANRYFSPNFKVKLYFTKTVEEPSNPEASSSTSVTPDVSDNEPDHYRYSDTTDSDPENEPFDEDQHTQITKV
How it was run: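 Cell-free recombinant human PTEN with fluorescent substrate; product separated by electrophoretic mobility shift and read by fluorescence 1 h after dosing. Primary screen in duplicate at 25 uM, actives followed in concentration series versus DMSO.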

[7] = molecular target: human Protein Tyrosine Phosphatase Non-receptor Type 2 (PTPN2), PTPN2 (gene 5771) (UniProt P17706); assay: NVS_ENZ_hPTPN2: NovaScreen (NVS) Enzymatic Assay for human Protein Tyrosine Phosphatase Non-receptor Type 2 (PTPN2) (AID 2283207)
How it was run: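 Cell-free recombinant enzyme with fluorescent substrate, product separated by electrophoretic mobility shift; read 1 h after dosing. Primary screen single concentration (25 uM) in duplicate; actives followed in concentration series; loss of signal versus DMSO.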

[8] = molecular target: human Raf-1 Proto-Oncogene, serine/threonine Kinase (RAF1), RAF1 (gene 5894) (UniProt P04049); assay: NVS_ENZ_hRAF1: NovaScreen (NVS) Enzymatic Assay for human Raf-1 Proto-Oncogene, serine/threonine Kinase (RAF1) (AID 2283216)
How it was run: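 Cell-free recombinant kinase with specific fluorescent substrate, product separated by electrophoretic mobility shift; read 1 h after dosing. Primary screen at 25 uM in duplicate; hits then run in concentration-response up to 50 uM, fitted as loss of signal versus DMSO.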

[9] = molecular target: human Tyrosine Protein Kinase Receptor Tie-2 (Tie2), TEK (gene 7010) (UniProt Q02763); assay: NVS_ENZ_hTie2: NovaScreen (NVS) Enzymatic Assay for human Tyrosine Protein Kinase Receptor Tie-2 (Tie2) (AID 2283225)
Sequence of human Tyrosine Protein Kinase Receptor Tie-2 (Tie2), TEK (gene 7010) (Q02763 whole entry, looked up): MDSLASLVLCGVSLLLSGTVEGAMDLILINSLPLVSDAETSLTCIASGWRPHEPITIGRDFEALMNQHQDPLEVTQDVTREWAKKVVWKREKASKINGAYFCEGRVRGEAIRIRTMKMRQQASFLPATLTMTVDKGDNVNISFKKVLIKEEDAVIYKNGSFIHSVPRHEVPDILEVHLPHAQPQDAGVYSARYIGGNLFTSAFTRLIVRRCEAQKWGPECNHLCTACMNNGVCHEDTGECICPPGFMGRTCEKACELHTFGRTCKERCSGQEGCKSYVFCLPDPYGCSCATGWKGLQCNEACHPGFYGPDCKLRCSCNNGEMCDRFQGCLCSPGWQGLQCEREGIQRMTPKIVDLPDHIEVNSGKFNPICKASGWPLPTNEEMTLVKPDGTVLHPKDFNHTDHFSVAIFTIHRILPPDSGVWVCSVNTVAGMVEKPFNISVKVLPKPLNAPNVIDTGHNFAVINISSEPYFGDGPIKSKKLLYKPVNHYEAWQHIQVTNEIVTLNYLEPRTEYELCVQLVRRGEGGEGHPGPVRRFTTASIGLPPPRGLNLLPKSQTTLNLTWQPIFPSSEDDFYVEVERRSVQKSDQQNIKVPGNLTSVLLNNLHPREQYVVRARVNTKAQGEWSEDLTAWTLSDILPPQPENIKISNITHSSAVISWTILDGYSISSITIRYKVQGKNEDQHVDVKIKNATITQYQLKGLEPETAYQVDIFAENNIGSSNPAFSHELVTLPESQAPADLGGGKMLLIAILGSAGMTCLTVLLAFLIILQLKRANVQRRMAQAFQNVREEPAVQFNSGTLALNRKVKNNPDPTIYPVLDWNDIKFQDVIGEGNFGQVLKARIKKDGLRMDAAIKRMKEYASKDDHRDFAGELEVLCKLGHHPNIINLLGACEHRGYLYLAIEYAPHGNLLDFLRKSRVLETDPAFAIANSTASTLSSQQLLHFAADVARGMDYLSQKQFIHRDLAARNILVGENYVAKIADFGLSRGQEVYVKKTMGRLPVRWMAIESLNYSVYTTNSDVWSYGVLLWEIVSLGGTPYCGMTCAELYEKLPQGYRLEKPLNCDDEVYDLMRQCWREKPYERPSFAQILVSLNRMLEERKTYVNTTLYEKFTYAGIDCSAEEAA
How it was run: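 Recombinant human Tie2 kinase activity was read cell-free by fluorescence with electrophoretic mobility shift, 1 hour after dosing. The screen used 25 uM in duplicate, then concentration-response up to 50 uM. Signal loss was scored against DMSO.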

[10] = molecular target: Norway rat Vesicular Monoamine Transporter (VMAT2), neurotransmitter transporter, Slc18a2 (gene 25549) (UniProt Q01827); assay: NVS_TR_rVMAT2: NovaScreen (NVS) Transporter Assay for Norway rat Vesicular Monoamine Transporter (VMAT2), neurotransmitter transporter (AID 2283376);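 note: actives lower the bound radioligand signal below the DMSO level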
Sequence of Norway rat Vesicular Monoamine Transporter (VMAT2), neurotransmitter transporter, Slc18a2 (gene 25549) (Q01827 whole entry, looked up): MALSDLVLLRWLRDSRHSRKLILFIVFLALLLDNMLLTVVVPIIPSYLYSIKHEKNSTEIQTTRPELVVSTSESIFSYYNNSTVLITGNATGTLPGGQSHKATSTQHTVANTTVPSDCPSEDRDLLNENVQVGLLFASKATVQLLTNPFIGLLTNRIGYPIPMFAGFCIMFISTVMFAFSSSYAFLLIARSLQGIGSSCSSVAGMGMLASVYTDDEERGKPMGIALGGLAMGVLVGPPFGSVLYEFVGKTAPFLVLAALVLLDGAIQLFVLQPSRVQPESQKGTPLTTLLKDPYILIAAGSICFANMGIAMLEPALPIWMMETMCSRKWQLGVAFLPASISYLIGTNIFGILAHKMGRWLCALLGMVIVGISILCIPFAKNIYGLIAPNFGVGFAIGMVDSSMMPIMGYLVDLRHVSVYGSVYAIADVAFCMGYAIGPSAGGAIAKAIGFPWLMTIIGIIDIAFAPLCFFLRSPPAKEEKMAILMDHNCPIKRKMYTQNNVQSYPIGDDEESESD
How it was run: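 Tissue: rat forebrain extract. Format: competitive radioligand binding, cell-free. Timepoint: 1 h. Readout: filter radiodetection/scintillation. Screen: 25 uM in duplicate, then concentration series for actives. Baseline: DMSO.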

[11] = molecular target: Protein deacetylase HDAC6 (Homo sapiens) (UniProt Q9UBN7); assay: NVS_ENZ_hHDAC6: NovaScreen (NVS) Enzymatic Assay for human Histone Deacetylase 6 (HDAC6) (AID 2283164)
How it was run: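 Recombinant human HDAC6 with fluorescent substrate, 1 h; product separated from substrate by electrophoretic mobility shift. Primary screen in duplicate at 25 uM; actives retested singly in concentration-response up to 50 uM, fitted relative to DMSO.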

[12] = molecular target: rat Monoamine Oxidase, MAO-B, Peripheral (MAOBP), Maob (gene 25750) (UniProt P19643); assay: NVS_ENZ_rMAOBP: NovaScreen (NVS) Enzymatic Assay for rat Monoamine Oxidase, MAO-B, Peripheral (MAOBP) (AID 2283242)
[13] = tested on: rat Monoamine Oxidase, MAO-A, Central (MAOAC), gene 29253; assay: NVS_ENZ_rMAOAC: NovaScreen (NVS) Enzymatic Assay for rat Monoamine Oxidase, MAO-A, Central (MAOAC) (AID 2283243);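 note: potency refers to inhibition seen as signal drop below DMSO baseline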
How it was run: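 Rat brain tissue extract used as enzyme source in a cell-free radiometric assay, read by scintillation counting 1.5 hours after dosing. Loss of signal relative to DMSO baseline scored; primary screen at 25 uM in duplicate, actives followed up in concentration series.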

[14] = molecular target: human MET Proto-Oncogene, Receptor Tyrosine Kinase (MET), MET (gene 4233) (UniProt P08581); assay: NVS_ENZ_hMet: NovaScreen (NVS) Enzymatic Assay for human MET Proto-Oncogene, Receptor Tyrosine Kinase (MET) (AID 2283180)
Sequence of human MET Proto-Oncogene, Receptor Tyrosine Kinase (MET), MET (gene 4233) (P08581 whole entry, looked up): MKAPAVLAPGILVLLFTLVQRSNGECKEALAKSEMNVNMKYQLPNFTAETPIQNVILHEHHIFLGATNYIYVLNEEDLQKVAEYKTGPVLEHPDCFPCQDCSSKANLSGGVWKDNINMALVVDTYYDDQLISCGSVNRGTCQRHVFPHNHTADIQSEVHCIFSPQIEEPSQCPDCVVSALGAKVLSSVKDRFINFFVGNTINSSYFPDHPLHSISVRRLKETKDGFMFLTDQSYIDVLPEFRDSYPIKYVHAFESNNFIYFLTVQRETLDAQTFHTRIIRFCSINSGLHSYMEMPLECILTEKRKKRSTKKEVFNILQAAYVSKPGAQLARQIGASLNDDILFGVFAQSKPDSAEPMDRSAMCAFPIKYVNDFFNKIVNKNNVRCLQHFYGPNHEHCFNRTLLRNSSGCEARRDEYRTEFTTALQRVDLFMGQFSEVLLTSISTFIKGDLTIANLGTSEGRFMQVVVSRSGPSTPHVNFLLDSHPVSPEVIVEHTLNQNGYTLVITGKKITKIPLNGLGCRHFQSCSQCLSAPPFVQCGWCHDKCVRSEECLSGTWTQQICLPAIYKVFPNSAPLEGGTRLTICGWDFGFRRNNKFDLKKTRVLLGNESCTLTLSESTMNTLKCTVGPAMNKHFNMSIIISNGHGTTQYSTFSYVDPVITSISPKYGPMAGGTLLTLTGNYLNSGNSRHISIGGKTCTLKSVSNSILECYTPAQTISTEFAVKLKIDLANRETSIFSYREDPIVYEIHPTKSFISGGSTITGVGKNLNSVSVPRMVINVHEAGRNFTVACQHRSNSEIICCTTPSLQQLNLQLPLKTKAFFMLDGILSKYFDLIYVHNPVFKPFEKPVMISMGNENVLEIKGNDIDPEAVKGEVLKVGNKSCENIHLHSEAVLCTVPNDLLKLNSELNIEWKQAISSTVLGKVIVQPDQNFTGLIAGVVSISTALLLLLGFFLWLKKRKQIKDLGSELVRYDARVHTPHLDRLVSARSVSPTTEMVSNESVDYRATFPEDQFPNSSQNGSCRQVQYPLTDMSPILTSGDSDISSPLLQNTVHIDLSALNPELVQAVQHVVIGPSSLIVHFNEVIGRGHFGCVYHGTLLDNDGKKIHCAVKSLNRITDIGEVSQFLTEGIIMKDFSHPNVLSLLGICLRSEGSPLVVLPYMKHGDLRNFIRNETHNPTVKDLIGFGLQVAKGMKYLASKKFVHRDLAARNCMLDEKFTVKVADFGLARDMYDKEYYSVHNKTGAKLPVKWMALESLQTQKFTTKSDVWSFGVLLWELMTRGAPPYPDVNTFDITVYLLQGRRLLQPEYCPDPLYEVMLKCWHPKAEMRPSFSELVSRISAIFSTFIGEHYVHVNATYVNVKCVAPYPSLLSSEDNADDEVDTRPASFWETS
How it was run: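 Cell-free MET kinase assay using recombinant protein and fluorescent substrate, with mobility-shift separation; read 1 h after dosing. Primary duplicate at 25 uM; actives in singleton concentration-response to 50 uM maximum. Signal loss versus DMSO.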

[15] = molecular target: human p21 Activated Kinase 4 (PAK4), PAK4 (gene 10298) (UniProt O96013); assay: NVS_ENZ_hPAK4: NovaScreen (NVS) Enzymatic Assay for human p21 Activated Kinase 4 (PAK4) (AID 2283189)
Sequence of human p21 Activated Kinase 4 (PAK4), PAK4 (gene 10298) (O96013 whole entry, looked up): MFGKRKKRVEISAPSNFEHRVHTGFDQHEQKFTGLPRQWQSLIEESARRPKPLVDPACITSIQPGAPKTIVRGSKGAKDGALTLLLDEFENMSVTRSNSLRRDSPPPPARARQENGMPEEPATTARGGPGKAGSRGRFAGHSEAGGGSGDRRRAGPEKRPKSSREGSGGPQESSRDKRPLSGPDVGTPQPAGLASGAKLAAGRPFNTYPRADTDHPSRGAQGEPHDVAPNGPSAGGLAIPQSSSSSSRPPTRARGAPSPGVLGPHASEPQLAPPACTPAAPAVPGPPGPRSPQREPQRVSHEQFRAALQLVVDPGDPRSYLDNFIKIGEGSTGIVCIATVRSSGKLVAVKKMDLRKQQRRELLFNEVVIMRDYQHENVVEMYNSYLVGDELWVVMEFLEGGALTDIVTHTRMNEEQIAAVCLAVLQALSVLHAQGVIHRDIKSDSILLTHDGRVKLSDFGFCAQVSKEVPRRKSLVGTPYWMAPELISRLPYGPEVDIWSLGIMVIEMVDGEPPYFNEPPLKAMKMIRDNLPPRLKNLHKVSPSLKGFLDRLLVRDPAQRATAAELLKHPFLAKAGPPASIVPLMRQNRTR
How it was run: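 Cell-free recombinant human PAK4 activity assay; fluorescent substrate and product separated by electrophoretic mobility shift, read 1 h after dosing. Initially tested in duplicate at 25 uM, relative to DMSO baseline.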

[16] = molecular target: rat Corticotropin Releasing Factor Receptor (CRF), Crhr1 (gene 58959) (UniProt P35353); assay: NVS_GPCR_rCRF: NovaScreen (NVS) G Protein-Coupled Receptor Assay for rat Corticotropin Releasing Factor Receptor (CRF) (AID 2283300)
How it was run: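 Rat cortical membranes used as receptor source in a radioligand competitive displacement binding assay; scintillation read 2 h after dosing. Primary screen run in duplicate at 25 uM; loss of signal versus DMSO baseline indicates binding.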

[17] = molecular target: human Mitogen-Activated Protein Kinase 1 (MAPK 1), MAPK1 (gene 5594) (UniProt P28482); assay: NVS_ENZ_hMAPK1: NovaScreen (NVS) Enzymatic Assay for human Mitogen-Activated Protein Kinase 1 (MAPK 1) (AID 2283175)
How it was run: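 Cell-free recombinant human MAPK1 enzymatic assay, fluorescence/electrophoretic mobility shift read at 1 h; loss of signal vs DMSO. Primary screen in duplicate at 25 uM; actives (e.g. ≥30% inhibition) run as concentration-response up to 50 uM.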

[18] = molecular target: rat Acetylcholinesterase (AChE), Ache (gene 83817) (UniProt P37136); assay: NVS_ENZ_rAChE: NovaScreen (NVS) Enzymatic Assay for rat Acetylcholinesterase (AChE) (AID 2283233)
How it was run: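 Rat brain membrane acetylcholinesterase activity measured colorimetrically 0.33 h after compound addition, loss of signal relative to DMSO. Primary screen in duplicate at 25 uM; actives re-run as concentration-response with 50 uM top concentration.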

[19] = molecular target: rat Adenylate Cyclase, Forskolin Stimulated, Adcy5 (gene 64532) (UniProt Q04400); assay: NVS_ENZ_rACFSKBinding: NovaScreen (NVS) Enzymatic Assay for rat Adenylate Cyclase, Forskolin Stimulated (AID 2283232)
How it was run: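 Rat forebrain membrane preparation, cell-free, read 1 h after dosing by filter-based scintillation counting. Primary screen in duplicate at 25 uM; actives (e.g. ≥30% inhibition) rerun in concentration-response up to 50 uM; fit versus DMSO.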

[20] = Tanguay_ZF_120hpf_MUSC: Oregon State University Tanguay Lab 120 Hour Post-fertilization zebrafish Assay for Muscle Malformation (AID 2284401; active = hit-call score of the fitted dose curve at least 0.9, where 1 is the maximum; inactive = score below 0.9)
How it was run: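 Dechorionated Tropical 5D wild-type zebrafish embryos exposed statically from 6 to 120 hpf at 28C, one per well, in 0.64% DMSO. Muscle malformation scored present/absent by brightfield microscopy at 120 hpf, fitted against DMSO.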

[21] = molecular target: rat Neurotensin Receptor (NTS), Ntsr1 (gene 366274) (UniProt P20789); assay: NVS_GPCR_rNTS: NovaScreen (NVS) G Protein-Coupled Receptor Assay for rat Neurotensin Receptor (NTS) (AID 2283308)
How it was run: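 Rat forebrain membranes; radioligand binding with competitive displacement, read by filter-based scintillation counting 1 h after dosing. Primary screen in duplicate at 25 uM; actives (e.g., 30% inhibition) rerun in concentration-response up to 50 uM, loss-of-signal versus DMSO.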

Measured: AC50

CCc1cccc(CC)c1N
inactive: [1] | [2]

CC[C@H](C)[C@@H](C(=O)O)n1sc2ccccc2c1=O
inactive: [1] | [3] | [4]

CC(C)(C)CC(C)(C)c1ccc(O)c(-n2nc3ccccc3n2)c1
inactive: [1] | [4]

CC/C(=C(/CC)c1ccc(O)cc1)c1ccc(O)cc1
inactive: [5] | PPP2CA (gene 5515) | [6] | [7] | [8] | [9]
active: [1] 37 µM | [10] 12 µM and 14.7 µM and 20.5 µM

CC(N)=O
inactive: [11] | [12] | [13]

FC(F)(F)C(F)(F)C(F)(F)C(F)(F)C(F)(F)C(F)(F)CCI
inactive: [1] | [14] | [15] | [6] | [7] | [8] | [9]

CC(C)=CCC/C(C)=C/CO
inactive: [14]

Cc1cc(C)c(O)c(C)c1
inactive: [1] | [13] | [2] | [16]

c1ccc2ccccc2c1
inactive: [17] | [14] | [15] | [6]

CC(C)=CCC/C(C)=C\CO
inactive: [1] | [18]

OCCC(F)(F)C(F)(F)C(F)(F)C(F)(F)C(F)(F)C(F)(F)F
inactive: [1] | [19] | [10] | [20]

NC(=O)NO
inactive: [11]

Cc1cn([C@H]2C[C@H](N=[N+]=[N-])[C@@H](CO)O2)c(=O)[nH]c1=O
inactive: [1] | [17] | [21]
